TbPYK inhibitor: T. brucei pyruvate kinase inhibition; TbPYK enzyme, Kinase-Glo Plus ATP luminescence, 45 min; Q57TT1; Potency, µM (series often up to 76.8 µM), for the others: top-dose activity, negative = inhibition, hits mostly inhibitors; hit rate 0.12% among 410,000; also: % is scaled to controls: 0 for no effect and ±100 for the full control effect; nearly all actives have a fitted effect of over 50% in size
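Glycolytic pyruvate kinase of T. brucei was incubated with substrate, test compound and 130 uM ADP for 45 minutes at room temperature. Luminescent Kinase-Glo Plus signal was measured after 10 minutes.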
RE007 growth inh: less growth of the S. pombe RE007 Vpr strain. S. pombe RE007 Vpr strain, BacTiter-Glo ATP luminescence, 24 h. Potency, µM (highest dose often 92.2 µM), for the others: at the top dose activity change, negative = less growth, most hits filed as inhibitors. hit rate 0.21% among 360,000. AID 651644; active = well fitted falling curve with a large enough effect; inconclusive = small, poorly fitted or top-dose-only effect; inactive = no such curve, though single readings can be large or run the other way; also: % is scaled to controls: 0 for no effect and ±100 for the full control effect; nearly all actives have a fitted effect of over 50% in size
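Fission yeast RE007 carrying one integrated HIV-1 vpr copy, seeded at OD 0.01 in PMG+AL medium with 23 nL pinned compound. Grown 24 h at 30 degrees; viability read by BacTiter-Glo luminescence after 5 min.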
Giardia FBPA inh: blocks Giardia fructose-bisphosphate aldolase activity; Potency, µM (highest dose often 59.6 µM), for inactives: at the highest dose activity, negative = inhibition, hits mostly inhibitors; hit rate 0.71% among 290,000; purified Giardia FBPA; also: % is scaled to controls: 0 for no effect and ±100 for the full control effect; nearly all actives have a fitted effect of over 55% in size
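40 nM FBPA preincubated 10 min at RT with compound (up to 57.5 uM final), then substrate plus GAPDH/TPI/NAD/arsenate coupling and diaphorase/resazurin added. Fluorescence read after 20 min at RT, 525/598 nm.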
NS1 inh: influenza NS1 inhibition; hit rate 0.4% among 270,000; Potency, µM (top dose mostly 46.1 µM), for the others: at the highest dose activity, positive = more growth; AID 2326; calls by dose curve; also: actives are rising curves; nearly all actives have a fitted effect of over 50% in size
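Compounds were scored for reversing the slow growth caused by influenza A NS1 in S. cerevisiae, measured by optical density at 600 nm. Assay medium contained 2% galactose at pH 6.0; NS1-free yeast of the same strain were the positive control.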
LmPK inhibitor: blocks Leishmania mexicana pyruvate kinase activity; hit rate 0.37% among 290,000; purified LmPK, Kinase-Glo ATP luminescence, 1 h; Potency, µM (titrated, usually from 57.5 µM), for the others: at the highest dose activity change, negative = inhibition, hits mostly inhibitors; Q27686; also: % is scaled to controls: 0 for no effect and ±100 for the full control effect
Target sequence (Q27686 whole entry, looked up): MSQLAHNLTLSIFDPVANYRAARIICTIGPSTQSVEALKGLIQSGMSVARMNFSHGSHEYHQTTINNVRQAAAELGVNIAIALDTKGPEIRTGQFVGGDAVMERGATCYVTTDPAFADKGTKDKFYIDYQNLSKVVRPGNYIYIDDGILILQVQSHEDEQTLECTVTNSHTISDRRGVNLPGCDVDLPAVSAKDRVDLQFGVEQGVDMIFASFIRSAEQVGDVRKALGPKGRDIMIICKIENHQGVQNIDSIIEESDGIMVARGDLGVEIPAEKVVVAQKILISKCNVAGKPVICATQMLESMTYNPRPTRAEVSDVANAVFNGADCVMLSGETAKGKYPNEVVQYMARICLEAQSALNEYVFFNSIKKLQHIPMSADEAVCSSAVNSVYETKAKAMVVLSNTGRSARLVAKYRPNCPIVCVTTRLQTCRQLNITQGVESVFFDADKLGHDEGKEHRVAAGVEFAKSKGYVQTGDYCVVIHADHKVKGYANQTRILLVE
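Screened at intermediate enzyme activity to detect both inhibitors and activators: LmPK at 0.1 nM, with a 0.5 nM enzyme column as activation reference. PEP 0.5 mM, ADP 0.1 mM; ATP detected by luminescence after 1 h.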
Sm TGR inh: inhibitors of Schistosoma mansoni thioredoxin glutathione reductase | Q962Y6 | purified TGR, DTNB reduction, TNB absorbance 405 nm | Potency, µM (highest dose often 114 µM), for inactives: at the top dose activity change, negative = inhibition, actives largely listed as inhibitors | hit rate 3% among 360,000; also: % is scaled to controls: 0 for no effect and ±100 for the full control effect; nearly all actives have a fitted effect of over 60% in size
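First, TGR (20 nM dispensed) and NADPH were mixed with compound. Second, a 15 min room-temperature incubation followed. Third, further NADPH and then DTNB were added to start the reaction. Finally, TNB absorbance was monitored kinetically.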
* hit, by the source's call; ? = inconclusive; · = no result given; [ ] = dose if it differs, or a comment. In the library only some 3.5% were active in any assay of this set; here they are far more common. Unless noted, calls follow the shape of the dose curve; as a rule, active = well fitted curve in the direction sought with a large enough effect; inconclusive = small, poorly fitted or top-dose-only effect, or another doubt; inactive = no such curve, though single readings can be large; an effect the other way counts as inactive or inconclusive. Potency is read from the fitted curve at half-maximal effect.

SMILES	TbPYK inhibitor	RE007 growth inh	Giardia FBPA inh	NS1 inh	LmPK inhibitor	Sm TGR inh
C=CCNC(=S)Nc1cccc(NC(=S)NCC=C)c1	1%	5%	-8%	0%	-2%	?
COc1ccc(/C=C/C(=O)OCn2c(SC)nnc(C)c2=O)cc1OC	-5%	1%	6%	·	-1%	28µM*
O=C(CSC1CS(=O)(=O)c2cc([N+](=O)[O-])ccc21)NNC(=O)c1ccccc1 (stereo not drawn)	-1%	-7%	-4%	0%	-2%	-2%
CNC(=S)NNC(=O)c1ccccc1Br	3%	5%	-21%	6%	-2%	-1%
C[C@H](NC(=O)[C@@H]1Cc2ccccc2CN1C(=O)OC(C)(C)C)C(=O)NCc1ccco1	-3%	9%	·	8%	-10%	40µM*
C[C@@H]1/C(=N/O)CC2C[C@@H]1C2(C)C	·	·	-2%	·	·	·
O=C(O)Cc1ccc2sc(-c3ccccc3)nc2c1	?	5%	22%	-29%	?	4%
C=CCn1c(SCC(=O)NCc2ccco2)nnc1-c1ccc2ccccc2n1	-10%	-12%	-15%	-30%	-6%	16µM*
Cc1cc(C)cc(N2C(=O)CC(Cn3nc(C)cc3C)C2=O)c1 (stereo not drawn)	0%	8%	0%	-1%	1%	0%
Cc1ccc(C2CC(=O)N(Cc3ccccc3)c3c2c(C)nn3-c2nc(C)cc(C)n2)cc1 (stereo not drawn)	-1%	·	·	·	·	-3%
Cc1ccccc1OCc1nnc(SCc2cc(=O)c3ccc(C)c(C)c3[nH]2)n1C	-12%	·	·	·	·	49%
O=C(c1ccc2c(c1)N(Cc1cccc(Cl)c1)C(=O)c1ccccc1S2(=O)=O)N1CCC(Cc2ccccc2)CC1	2%	·	·	·	·	3%
CNC(=O)c1nnsc1S(=O)(=O)c1ccc(Cl)cc1	-3%	?	1%	·	1%	0.28µM*
Cc1cc(C)cc(NCc2cc3c(cc2[N+](=O)[O-])OCO3)c1	0%	2%	-13%	-16%	-4%	4%
COc1cc(CNC(C)(C)CO)ccc1OCC(=O)NC(C)(C)C	-4%	9%	2%	-2%	1%	-1%
O=C(CCCCCCCC(=O)c1ccccc1)c1ccccc1	5%	20%	1%	-4%	-1%	1%
COc1ccc(C[C@@H]2CN3C(=NC[C@@H]3C)N2C[C@H](C)NC(=O)CCC2CCCCC2)cc1	-3%	1%	-6%	0%	-7%	25µM*
C/C(CC(=O)N1CCN(C=O)CC1)=N\NC(=O)c1ccc(Cl)cc1	-16%	?	-11%	-6%	-8%	0%
CN=c1scc(-c2ccc(F)cc2)n1/N=C/c1ccc(O)c(O)c1	-29%	-5%	?	·	?	11µM*
COc1cc(CN2CCN(S(=O)(=O)c3ccccc3)CC2)cc(OC)c1O	0%	·	·	·	·	4.5µM*
CCSc1nnc(NC(=O)C2CCN(S(=O)(=O)c3cc(C(F)(F)F)ccc3Cl)CC2)s1	2%	3%	-7%	16%	0%	89µM*
O=C(O)/C=C/C(=O)NNC(=O)c1ccccc1Br	-15%	1%	-3%	-7%	2%	3.5µM*
COc1cccc(N2CC(C(=O)Nc3nnc(SCC(=O)NCc4ccco4)s3)CC2=O)c1 (stereo not drawn)	-1%	26%	-24%	7%	-1%	50µM*
N#Cc1c(N)sc(=S)c2c1CCCCC2	?	-3%	10µM*	?	-3%	7.9µM*
O=S(=O)(Cc1ccccc1)Cc1cnc(Cl)s1	4%	19%	0%	-2%	0%	40µM*
O=C(Nc1ccc(F)cc1)c1ccc(-n2cnnc2)cc1	7%	·	·	·	·	5%
CCn1c2ccccc2c(=O)c2ccccc21	-3%	-14%	3%	0%	-3%	5%
Cn1c(N)c(C#N)c2c(c1=S)CSC(C)(C)C2	-21%	14%	?	17%	4%	13µM*

Bioassay records as filed in PubChem.
